# Measured values from PubChem BioAssay (NCI).
# This is part of a sample that, as a whole, favours compounds with a hit. Of some 83,000 tested, about 20% had one in any assay.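 Negative percent growth values reflect cell death: -40 means 40% of the cells present at the start died, and -100 means all died.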 Active and inactive are the calls of the source. Rule for the calls: active = growth percent below 10; inactive = the rest.
# Test system: U251 CNS
# Assay: NCI-60 one-dose screen, 48 h (100 = growth as untreated, 0 = no growth, -100 = all killed)
# Details: 10 µM
row,Structure (SMILES),growth
1,CS(=O)(=O)c1nccc(-c2c(-c3cccc(OCc4ccc(F)cc4)c3)nc3sccn23)n1,96.6% (inactive)
2,CCOC(=O)c1cc(C(=O)c2ccc(F)cc2F)n2ccccc12,79.4% (inactive)
3,O=C(N/N=C/c1ccc(Cl)cc1)c1ccccc1Nc1cccc(C(F)(F)F)c1,72% (inactive)
4,CC(C)(C)OC(=O)N1CCc2c(sc3ncnc(N/N=C/c4ccccc4Br)c23)C1,74.9% (inactive)
5,CC(C)N(CCOc1ccc(-c2nc3sccn3c2-c2ccnc(S(C)(=O)=O)n2)cc1)C(C)C,91.4% (inactive)
6,CN(C)CCCOc1ccc(NC2=C(Cl)C(=O)C(Nc3ccc(OCCCN(C)C)cc3)=C(Cl)C2=O)cc1,-91.2% (active)
7,COc1cccc(C2C(C#N)=C(N)Oc3cc(N)ccc32)c1 (centres undefined),4.8% (active)
8,Cc1ccc(NCCN(C)CC(C)O)c2c(=O)c3ccccc3sc12 (centres undefined),31.9% (inactive)
9,CCCCN(CCCC)C(=O)[C@H](CC)[C@@H]1CC[C@@H](C)[C@@H]([C@H](C)[C@@H](O)[C@@H](C)C(=O)[C@H](CC)C2O[C@]3(C=C[C@@H](O)[C@]4(CC[C@@](C)([C@H]5CC[C@](O)(CC)[C@H](C)O5)O4)O3)[C@H](C)C[C@@H]2C)O1 (some centres undefined),13.9% (inactive)
10,CC(C)N(CCOc1cccc(-c2nc3sccn3c2-c2ccnc(S(C)(=O)=O)n2)c1)C(C)C,83.8% (inactive)
11,NC(=O)c1cccc(-n2ccc3cc(NC(=O)Nc4ccc(Cl)c(C(F)(F)F)c4)ccc32)n1,56.5% (inactive)
12,COc1cccc(-c2nc3sccn3c2-c2cccc(S(C)(=O)=O)c2)c1,106% (inactive)
13,COc1ccc(Cl)cc1Nc1nc(C(F)(F)F)ccc1C(=O)N/N=C/c1ccc(Cl)cc1,29.9% (inactive)
14,CCOc1ccccc1/C=N\N=C\c1ccccc1O,104% (inactive)
15,CN(C)c1ccc(/C=N/NC(=O)c2ccccc2Nc2cccc(C(F)(F)F)c2)cc1,81.1% (inactive)
16,COc1cc2cc(Oc3ccc(NC(=O)Nc4cccc(C(F)(F)F)c4)cc3)c(C)nc2cc1OC,-85.7% (active)
17,O=C(Nc1cc(Cl)cc2c1-c1ccc(Cl)cc1C2O)C(Cl)Cl (centres undefined),78.4% (inactive)
18,C/C(=N\O)c1ccc(NC(=O)CSc2nnc(-c3ccccc3)n2-c2ccccc2)cc1,59.2% (inactive)
19,CCN(CC)CCCOc1cccc2c1C(=O)c1cccc(OCCCN(CC)CC)c1C2=O,31.2% (inactive)
